Assay outcomes: PubChem BioAssay, National Center for Advancing Translational Sciences (NCATS)
Shown are actives, neighbours in structure and some others; about 4.7% of the full set was active somewhere.
TRHR enhancer: qHTS for Small Molecule Agonists and Allosteric Enhancers of Human TRH Receptor: Primary Screen for Enhancers. Thyrotropin-releasing hormone receptor (Homo sapiens), P34981. TRHR cells, fluo-8 calcium fluorescence, EC20 TRH enhancement. enhancement, % at 2 µM. 360,000 compounds, 0.66% hits; in the data active means enhancement above about 30%; further: 0% is about no effect
Target sequence (P34981 whole entry, looked up): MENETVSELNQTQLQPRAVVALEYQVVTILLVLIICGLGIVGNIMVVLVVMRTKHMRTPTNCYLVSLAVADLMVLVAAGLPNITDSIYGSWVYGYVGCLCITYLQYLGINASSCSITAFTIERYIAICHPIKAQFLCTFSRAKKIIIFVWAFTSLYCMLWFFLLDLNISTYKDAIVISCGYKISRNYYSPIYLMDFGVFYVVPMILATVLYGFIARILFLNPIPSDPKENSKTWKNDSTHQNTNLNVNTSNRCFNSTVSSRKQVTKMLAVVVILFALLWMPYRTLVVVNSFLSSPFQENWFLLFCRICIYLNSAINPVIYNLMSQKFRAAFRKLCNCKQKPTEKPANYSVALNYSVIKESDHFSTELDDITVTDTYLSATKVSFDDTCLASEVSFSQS
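TRHR-expressing cells loaded with fluo-8 calcium dye were read kinetically (ex 480/em 530) during compound addition, then stimulated with an EC20 of TRH (10 nM final). Enhancement of the Gq-mediated intracellular calcium response was scored.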
TRHR ag: qHTS for Small Molecule Agonists and Allosteric Enhancers of Human TRH Receptor: Primary Screen for Agonists | Thyrotropin-releasing hormone receptor (Homo sapiens), P34981 | TRHR cells, calcium flux fluo-8, FDSS agonist mode | activation, % at 2 µM | 360,000 compounds, 0.18% hits | AID 493084, 2011; further: 0% is about no effect
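TRHR-expressing cells loaded with fluo-8 calcium dye; 23 nL library compound pin-transferred, kinetic FDSS fluorescence (Ex 480/Em 530) recorded about 180 s for agonist-induced calcium release, before a 10 nM TRH EC20 addition for potentiator mode.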
D1 PAM: Potentiators of Human D1 Dopamine Receptor: qHTS; potentiation, % at 10 µM; AID 504651, 2011; 360,000 compounds, 0.036% hits; HEK293 TREx D1 cells, calcium flux, dopamine EC20 potentiation; D(1A) dopamine receptor (Homo sapiens), P21728; in the data active means potentiation above about 30%; further: 0% is about no effect
D1 antagonist: Antagonist of Human D 1 Dopamine Receptor: qHTS. D(1A) dopamine receptor (Homo sapiens), P21728. HEK293 TREx D1 cells, calcium flux, dopamine EC80; stronger effect = lower value. activity change, negative = inhibition, % at 10 µM. 360,000 compounds, 3.2% hits. AID 504652, 2011; in the data active means activity change below about -30%; further: on the % scale 0 is the no-effect control and ±100 the full control effect
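HEK293 T-REx cells expressing inducible, force-coupled D1 receptor; no-wash Ca dye, 30–90 min RT. Cmpd → 180 s read at 1 Hz → EC80 DA → 180 s read.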
D1 ag: Allosteric Agonists of the Human D1 Dopamine Receptor: qHTS. 360,000 compounds, 1% hits. HEK293 T-REx D1 cells, calcium flux, agonist mode. activation, % at 2 µM. D(1A) dopamine receptor (Homo sapiens), P21728; further: 0% is about no effect
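Inducible HEK293 T-REx D1 cells, force-coupled to calcium signalling, were plated at 4000 cells/well with tetracycline and held overnight at 30 C. After no-wash calcium dye loading, compound-evoked calcium rise over 180 s flagged agonists.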
An asterisk follows results filed as active. Unless noted, no stated cut-off is given here; in the data, active means activation above about 30%; inactive means the rest.

How did CCCCCc1nc2c(c(=O)c3ccccc3n2C)c(=O)n1C1CCCCCC1 do in these assays?
TRHR enhancer: -7; TRHR ag: 23; D1 PAM: 7; D1 antagonist: -55*; D1 ag: 191*

Results for C=C(C)CN1CC[C@]23c4c5ccc(O)c4O[C@H]2c2[nH]c4ccccc4c2C[C@@]3(O)C1C5 ?
TRHR enhancer: 8; TRHR ag: 0; D1 PAM: -4; D1 antagonist: -80*; D1 ag: -1

What do the screens show for `O=c1c2ccccc2nc(/C=C/c2ccccc2O)n1-c1ccccc1O`?
TRHR enhancer: 0; TRHR ag: 12; D1 PAM: -6; D1 antagonist: -22; D1 ag: 31*

Results for Cc1ccc2scc(N3CCN(C)CC3)c(=O)c2c1 ?
TRHR enhancer: 3; TRHR ag: -1; D1 PAM: 2; D1 antagonist: 19; D1 ag: 4

How did c1cnc2c(c1)ncn2C1CCNCC1 do in these assays?
TRHR enhancer: -5; TRHR ag: 1; D1 PAM: -1; D1 antagonist: 12; D1 ag: 0

What do the screens show for `Cc1cc(OCC(=O)N2CCN(CCc3ccncc3)CC2)cc(C)c1Cl`?
TRHR enhancer: 13; TRHR ag: -1; D1 PAM: 1; D1 antagonist: -2; D1 ag: 4

What do the screens show for `O=Cc1c(C(=O)O)n(Cc2ccc(Cl)cc2)c2ccccc12`?
TRHR enhancer: 6; TRHR ag: 20; D1 PAM: -2; D1 antagonist: 7; D1 ag: 54*

How did COCCN1C(=O)NC(=O)/C(=C\c2ccc(Br)cc2)C1=O do in these assays?
TRHR enhancer: 0; TRHR ag: 0; D1 PAM: -6; D1 antagonist: -55*; D1 ag: 4

How did CCN1CCN(S(=O)(=O)c2ccc(Cl)nc2)CC1 do in these assays?
TRHR enhancer: -5; TRHR ag: 0; D1 PAM: -4; D1 antagonist: -35*; D1 ag: 6

Results for COC(=O)C1=C(c2ccc(C(C)=O)cc2)C[C@@H]2CC[C@H]1N2C(=O)NC(C)C ?
TRHR enhancer: -23; TRHR ag: 0; D1 PAM: -7; D1 antagonist: -91*; D1 ag: -1

Results for CCCCc1ccc2[nH]cc(CCN)c2c1 ?
TRHR enhancer: 16; TRHR ag: 9; D1 PAM: 2; D1 antagonist: 5; D1 ag: 90*

What do the screens show for `CCN(CC)C(=O)N[C@H]1C[C@@H]2c3cccc4[nH]cc(c34)C[C@H]2N(C)C1`?
TRHR enhancer: -5; TRHR ag: 2; D1 PAM: -6; D1 antagonist: -89*; D1 ag: 2

Results for Cn1c2ccccc2c2cnn(CC(=O)N3CCC4(CC3)OCCO4)c(=O)c21 ?
TRHR enhancer: -5; TRHR ag: 0; D1 PAM: -1; D1 antagonist: -31*; D1 ag: 0

Results for CCN(CC)c1ccc(N=Cc2c(O)n(-c3ccc(OC)cc3)c(=O)[nH]c2=O)cc1 ?
TRHR enhancer: 5; TRHR ag: 10; D1 PAM: 3; D1 antagonist: -17; D1 ag: 25

Results for O=c1[nH]c(O)c(N=Nc2ccc3c(c2)OCCO3)c(=O)[nH]1 ?
TRHR enhancer: -2; TRHR ag: 1; D1 PAM: -1; D1 antagonist: 38; D1 ag: 1

Results for Cc1cccc(OCC(=O)N2CCN(CCc3ccccn3)CC2)c1 ?
TRHR enhancer: 7; TRHR ag: 1; D1 PAM: -1; D1 antagonist: 0; D1 ag: -1

Results for CN(C)c1ccc(/C=C2/C(=O)NC(=O)N(CCc3ccc(F)cc3)C2=O)cc1 ?
TRHR enhancer: -6; TRHR ag: 0; D1 PAM: -6; D1 antagonist: -1; D1 ag: -1

How did O=[N+]([O-])c1ccc(N2CCNCC2)cc1N1CCCCC1 do in these assays?
TRHR enhancer: 10; TRHR ag: 1; D1 PAM: 1; D1 antagonist: -11; D1 ag: 9

How did Cc1nnc(NC(=O)c2cccn(Cc3ccccc3F)c2=O)s1 do in these assays?
TRHR enhancer: -1; TRHR ag: 0; D1 PAM: -2; D1 antagonist: 2; D1 ag: 1

How did Cc1cc2c(C(F)(F)F)cc(=O)oc2c2c1NCCC2 do in these assays?
TRHR enhancer: 21; TRHR ag: 91*; D1 PAM: 4; D1 antagonist: -9; D1 ag: 113*

What do the screens show for `COc1ccc(CNCCc2ccc(Cl)cc2)c(OC)c1OC`?
TRHR enhancer: 3; TRHR ag: 2; D1 PAM: 0; D1 antagonist: -70*; D1 ag: 20

How did CC1CCCCN1C(=O)c1ccc(N2CC3CC(C2)c2cccc(=O)n2C3)c([N+](=O)[O-])c1 (configuration not stated) do in these assays?
TRHR enhancer: -5; TRHR ag: -1; D1 PAM: 1; D1 antagonist: 2; D1 ag: 1

How did COc1ccc(/C=C/C2=CCN(C)CC2)cc1 do in these assays?
TRHR enhancer: 2; TRHR ag: 2; D1 PAM: -7; D1 antagonist: -10; D1 ag: 5

What do the screens show for `CC(C)[C@@]1(NC(=O)[C@@H]2C=C3c4cccc5[nH]cc(c45)C[C@H]3N(C)C2)O[C@@]2(O)[C@@H]3CCCN3C(=O)[C@H](Cc3ccccc3)N2C1=O`?
TRHR enhancer: 4; TRHR ag: 3; D1 PAM: 1; D1 antagonist: -1; D1 ag: 27

What do the screens show for `O=P(Nc1ccccc1)(Oc1ccccc1)Oc1ccccc1`?
TRHR enhancer: 17; TRHR ag: 0; D1 PAM: 5; D1 antagonist: 2; D1 ag: 2

Results for Cc1ccc(-n2cc(CNC(C)Cc3cnccn3)c(-c3cccc(C)c3)n2)cc1 (configuration not stated) ?
TRHR enhancer: 7; TRHR ag: 0; D1 PAM: -3; D1 antagonist: 35; D1 ag: 37*

What do the screens show for `O=C(COC(=O)Cc1ccccc1)NNC(=O)c1ccc([N+](=O)[O-])cc1`?
TRHR enhancer: 2; TRHR ag: 0; D1 PAM: -3; D1 antagonist: -1; D1 ag: 1

How did O=C(Nc1ccc2c(c1)OCO2)c1cccn(Cc2ccc(F)cc2)c1=O do in these assays?
TRHR enhancer: -2; TRHR ag: 0; D1 PAM: 0; D1 ag: 0

How did CCCCn1c(O)c(/C(C)=N/NC(=O)Nc2ccccc2)c(=O)[nH]c1=O do in these assays?
TRHR enhancer: 35*; TRHR ag: 0; D1 PAM: -8; D1 antagonist: 0; D1 ag: 0
